Data on ten compounds can be found in PubChem BioAssay (NCATS).

Test [1] in a line: qHTS Assay for Identifying Gametocytocidal Compounds (AID 743244). Further: potency means the concentration at half of the fitted maximal effect.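 On max response: on the % scale 0 is the no-effect control and ±100 the full control effect; actives lower the fluorescent signal which means gametocytes are killed.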 The settings on record: P. falciparum 3D7 stage III-V gametocytes, alamarBlue, 72 h; max response: stronger effect = lower value. In short, it runs like this: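 Viability read-out was resazurin reduction (alamarBlue, 24 h) measured at Ex 525/Em 598 nm. Beforehand, late-stage (III-V) 3D7 P. falciparum gametocytes at 20,000 cells/well were incubated with compound 72 h at 37C under 5% CO2.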

Test [2] is described as follows: qHTS profiling for inhibitors of Plasmodium falciparum (3D7) proliferation (AID 743322; call rule not given here;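 further: infected erythrocytes exposed to compound for 72 h before lysis; 100% = DMSO vehicle wells and 0% = 0.29 µM artemisinin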). The settings on record: P. falciparum 3D7 proliferation; at 28.7 µM (top of the series) unless noted. The method in brief: (§1)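 Parasite DNA was quantified by SYBR Green I fluorescence (ex 485, em 535 nm) after overnight lysis in saponin/Triton buffer at room temperature. Cultures at 0.3% parasitemia and 2.5% hematocrit were first exposed to compound for 72 h at 37 C; signals were normalised to artemisinin (0.29 uM) and vehicle wells.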
Background: In qHTS, concentration-response curves come from the screen itself.

Test [3] can be described thus: qHTS profiling for inhibitors of Plasmodium falciparum (DD2) proliferation (AID 743323; call rule not given here). The settings on record: lower = more inhibition; at 28.7 µM (top of the series) unless noted. The method in brief:
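Parasite DNA quantified by SYBR Green fluorescence (ex 485, em 535 nm) after saponin/Triton lysis and overnight dark incubation. Cultures: 0.3% parasitemia, 2.5% hematocrit, 72 h, 37 C; data scaled between DMSO and 0.29 uM artemisinin.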

A short description of test [4]: qHTS profiling for inhibitors of Plasmodium falciparum (HB3) proliferation (AID 743324).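 Further: 100% = DMSO vehicle wells and 0% = artemisinin-treated control wells.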 The settings on record: Plasmodium falciparum HB3 blood-stage proliferation; at 28.7 µM (top of the series) unless noted. In short, it runs like this: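 SYBR Green fluorescence (485 ex/535 em) of lysed cultures, incubated overnight at room temperature in the dark, quantifies parasite DNA. Infected erythrocytes at 0.3% parasitemia and 2.5% hematocrit were exposed 72 h; values normalized to DMSO and 0.29 uM artemisinin controls.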

The nature of test [5]: qHTS profiling of the MIPE4 collection as inhibitors of Plasmodium falciparum (3D7) proliferation (AID 743344; call rule not given here;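 further: scaled between DMSO vehicle wells and 0.29 µM artemisinin as full inhibition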). The settings on record: P. falciparum 3D7 in erythrocytes, SYBR Green DNA fluorescence, 72 h; at 28.5 µM (top of the series) unless noted. In short, it runs like this:
as §1

Test [6] in a line: qHTS profiling of the MIPE4 collection as inhibitors of Plasmodium falciparum (DD2) proliferation (AID 743345; call rule not given here). The settings on record: P. falciparum Dd2 in erythrocytes, SYBR Green DNA, 72 h; at 28.5 µM (top of the series) unless noted. The method in brief:
as §1

The nature of test [7]: qHTS profiling of the MIPE4 collection as inhibitors of Plasmodium falciparum (DD2) proliferation (Rep 2) (AID 743346; call rule not given here). The settings on record: P. falciparum Dd2 in erythrocytes, SYBR Green DNA, 72 h; at 28.5 µM (top of the series) unless noted. The method in brief:
as §1

Test [8] in a line: qHTS profiling of the MIPE4 collection as inhibitors of Plasmodium falciparum (HB3) proliferation (AID 743347; call rule not given here;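 further: plate controls were DMSO vehicle wells for no effect and artemisinin wells for full effect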). The settings on record: P. falciparum HB3 in erythrocytes, SYBR Green DNA, 72 h; at 28.5 µM (top of the series) unless noted. The method in brief: as §1
The nature of test [9]: qHTS assay to identify small molecule inhibitors of chordoma cells - UCH-2 (AID 1259356). Further: potency means the concentration at half of the fitted maximal effect.
A short description of test [10]: qHTS assay for cell viability of HEK293 cells (AID 743288). Further: on the % scale 0 is the no-effect control and ±100 the full control effect; nearly all actives have a fitted effect of over 50% in size. The settings on record: ATP luminescence (CellTiter-Glo), 18 h, stronger effect = lower value. The method in brief:
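Viable-cell counts were inferred from luciferase-based ATP content in HEK293 cells seeded at 2,000/well, pre-incubated ≥5 h, then dosed with DMSO-solubilised compounds for 18 h at 37 C.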

Test [11] can be described thus: qHTS assay for cell viability of the p53RE-bla HCT-116 cell line (AID 743292). Further: on the % scale 0 is the no-effect control and ±100 the full control effect; nearly all actives have a fitted effect of over 55% in size. In short, it runs like this:
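HCT-116 p53RE-bla cells seeded 4,000/well; 5 h at 37 C; compound (DMSO) added; 16 h at 37 C; CellTiter-Glo added, 30 min RT; luminescence read.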

Test [12] can be described thus: Identifying Small Molecule Inhibitors of Pancreatic Cancer Stem Cells (A2780, Spheroid) (AID 1259357). Further: potency means the concentration at half of the fitted maximal effect.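 Further: spheroids pre-formed over 14 days in stem cell medium on hydrogel; compound exposure lasted 48 h before the ATP luminescence read.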 The settings on record: Potency: A2780 spheroid viability. The method in brief:
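Spheroids grown 14 days in stem cell media on hydrogel-coated nonadherent plates; 2D lines seeded directly. Compounds added after 4 h attachment, 48 h at 37C, 5% CO2; CellTiter-Glo luminescence normalized to DMSO (no inhibition) and no-cell wells (full inhibition).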

Test [13] is described as follows: Identifying Small Molecule Inhibitors of Pancreatic Cancer Stem Cells (Panc1, Spheroid) (AID 1259359).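 Further: potency means the concentration at half of the fitted maximal effect; compound exposure lasted 48 h before reading.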 In short, it runs like this: (§2)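 Viability is scored by CellTiter-Glo luminescence 48 h after dosing, expressed as percent activity against vehicle and no-cell references. Spheroid formats rely on cells cultured 14 days in stem cell media beforehand.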
Test [14] in a line: Identifying Small Molecule Inhibitors of Pancreatic Cancer Stem Cells (A278, Adherent) (AID 1259361).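 Further: viability read after 48 h compound exposure; nearly all actives have a fitted effect of over 35% in size.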 The method in brief:
as §2

Test [15] in a line: Identifying Small Molecule Inhibitors of Pancreatic Cancer Stem Cells (Panc1, Adherent) (AID 1259362). Further: potency means the concentration at half of the fitted maximal effect. The settings on record: Potency: viability. In short, it runs like this: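 Adherent (2D) versus sphere (3D) formats; spheres generated 14 d in SCM beforehand. Compound transferred by pin tool after 4 h, 48 h incubation, CellTiter-Glo endpoint.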
Test [16] in a line: Identifying Small Molecule Inhibitors of Pancreatic Cancer Stem Cells (SN12C, Adherent) (AID 1259358).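 Further: cell survival measured after 48 h of compound exposure.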 In short, it runs like this: as §2
Test [17] can be described thus: P-glycoprotein substrates identified in KB-3-1 adenocarcinoma cell line, qHTS therapeutic library screen (AID 1346986). Further: nearly all actives have a fitted effect of over 60% in size. The method in brief: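 Using luminescence to quantify ATP, parental and P-gp-overexpressing KB cells were compared after 72 h compound titration. KB-8-5-11 was also run with the P-gp inhibitor tariquidar.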

Several values for one entry are separate records, joined by “and”; a condition that tells them apart may be missing. Identical values can stand only once. Results filed as inconclusive are left out. Activity calls are given as the source filed them. Unless noted, the call rests on the fitted dose curve; in most records, active means well fitted curve in the direction sought with a large enough effect; inconclusive means small, poorly fitted or top-dose-only effect, or another doubt; inactive means no such curve, though single readings can be large; an effect the other way counts as inactive or inconclusive. Non-standard residues stand in square brackets, D forms with d. Residues, ends and D or L forms follow the SMILES beside them. Orn = NCCC[C@H](N)C(=O)O

As to `CC(C)C[C@@H]1NC(=O)[C@H](CCCN)NC(=O)[C@H](C(C)C)NC(=O)[C@@H]2CCCN2C(=O)[C@@H](Cc2ccccc2)NC(=O)[C@H](CC(C)C)NC(=O)[C@H](CCCN)NC(=O)[C@H](C(C)C)NC(=O)[C@@H]2CCCN2C(=O)[C@@H](Cc2ccccc2)NC1=O` (cyclo(V[Orn]L[dF]PV[Orn]L[dF]P)), the Potency in test [1] is 2.24 µM (active); in test [9], 8.2 µM (active). Besides, in [2], the remaining parasite growth % (stronger effect = lower value) was -2.61%. Besides, the activity, percent of control in test [3] is -0.499%. For the same compound, the remaining proliferation (% of control), lower = more inhibition in test [4] is -1.03%. This compound yielded a parasite growth, % of DMSO control in [5] of 6.95%. This compound gave a parasite growth remaining, % of DMSO control (lower = more inhibition) in [6] of 5.43%. The parasite growth, % of control (lower = inhibition) in test [7] was 6.21%. In addition, the growth, % of control in [8] stood at 4.03%.
Turning to `CCOc1ccc2c(c1)C(C)=CC(C)(C)N2`, in [10], the max response was -17.1% (inactive) and -27.7% (inactive). Further, in [11], the call was inactive. The Potency result in test [9] is “inactive”.
For `CC[C@@H](C(=O)O)C1CC[C@H](C)C([C@@H](C)[C@H](O)[C@H](C)C(=O)[C@H](CC)C2O[C@]3(C=C[C@@H](O)[C@]4(CC[C@@](C)(C5CC[C@](O)(CC)[C@H](C)O5)O4)O3)[C@H](C)C[C@@H]2C)O1` (stereo partly specified), in [2], the remaining parasite growth % (stronger effect = lower value) was -3.05%. The activity, percent of control in test [3] was -0.726%. The remaining proliferation (% of control), lower = more inhibition in [4] is -1.24%. The Potency in test [12] was 33.2 nM (active); in test [13], 14.8 µM (active); in test [15], 7.43 µM (active). Besides, the IC50 (viability decrease) in [14] was 0.0743 µM (active).
As for `CCCCCCCCCCCCCCCCCCOP(=O)([O-])OC1CC[N+](C)(C)CC1`, the max response in test [1] is 13.1% (inactive). For the same compound, in test [2], the remaining parasite growth % (stronger effect = lower value) stood at 98.6% [at 18.4 µM]. Further, the activity, percent of control in test [3] was determined as 114% [at 18.4 µM]. The remaining proliferation (% of control), lower = more inhibition in test [4] came to 112% [at 18.4 µM]. The Potency entry in test [12] and in [16] was “inactive” in each case. The IC50 (viability decrease) in test [14] was 8.12 µM (active).
For the compound `COc1cccc(-c2ccc([C@@H](Oc3cc(-c4ccc(C[C@H](N)C(=O)O)cc4)nc(N)n3)C(F)(F)F)cc2)c1`, in test [17], the Potency entry was “inactive”.
For `CC(C)N=c1cc2n(-c3ccc(Cl)cc3)c3ccccc3nc-2cc1Nc1ccc(Cl)cc1`, the parasite growth, % of DMSO control in test [5] is 10.9%. For the same compound, in test [6], the parasite growth remaining, % of DMSO control (lower = more inhibition) was determined as 7.22%. Besides, the parasite growth, % of control (lower = inhibition) in test [7] turned out to be 166%. The same compound returned a growth, % of control in [8] of 47.5%. Further, the Potency result in test [9] was “inactive”.
Regarding `CCC(C)/C=C(C)/C=C/C1=CC2=C(Cl)C(=O)C(C)(OC(C)=O)C(=O)C2=CN1CCCC(=O)O` (stereo unspecified), the Potency result in test [17] was “inactive”.
On the same count and under the same terms, as for `COc1c(C)c(OCC=C(C)C)cc2c1C(=O)NC2=O`, the entry is “inactive”.
The same measure, in the same setting: next, `CNC(=O)c1ccc2cc([C@@]3(O)CCn4cncc43)ccc2c1`: “inactive”.
As to `O=c1cc(C2=CC=CC3Sc4ccccc4SC23)oc(N2CCOCC2)c1` (stereo unspecified), the max response in test [1] was -19.3% (inactive). In addition, the remaining parasite growth % (stronger effect = lower value) in [2] was found to be 90.9%. In addition, in test [3], the activity, percent of control was found to be 88.7%. The remaining proliferation (% of control), lower = more inhibition in test [4] amounted to 76.5%. Also, the Potency result in test [16] and in [15] was “inactive” each time.
